From PubChem BioAssay (EPA / NIEHS)
Records with an inconclusive call do not appear. Calls of active or inactive are those of the source. Rule for the calls, unless noted: active = hit-call score of the fitted dose curve at least 0.9, where 1 is the maximum; inactive = score below 0.9.

Key:
[1] = biological target: Oxysterols receptor LXR-beta (Homo sapiens) (UniProt P55055); test: ATG_LXRb_TRANS: Attagene TRANS-FACTORIAL HepG2 Assay for human Liver X Receptor beta (LXRb) (AID 2282981; active = hit-call score of the fitted dose curve at least 0.9, where 1 is the maximum); settings: HepG2 Attagene TRANS GAL4-LXRb reporter, mRNA
Outline: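 Liver-derived HepG2 cells transfected with Gal4-responsive reporters were dosed for 24 h. Activation was scored as rise in reporter mRNA, by RT-PCR and capillary electrophoresis, above DMSO baseline.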

[2] = biological target: Hepatocyte nuclear factor 4-alpha (Homo sapiens) (UniProt P41235); test: ATG_HNF4a_TRANS: Attagene TRANS-FACTORIAL HepG2 Assay for human Hepatocyte Nuclear Factor 4 alpha (HNF4a) (AID 2282982; active = hit-call score of the fitted dose curve at least 0.9, where 1 is the maximum); settings: HepG2 HNF4a transactivation reporter, mRNA readout
Outline: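 Using HepG2 liver cells transfected with GAL4-UAS reporter units, chemical-induced mRNA increases were assessed after 24 hours. Fluorescent RT-PCR fragments were separated by capillary electrophoresis and compared with DMSO negative controls.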

[3] = ATG_M_06_TRANS: Attagene TRANS-FACTORIAL HepG2 Assay for M06 Transcription Factor (Internal Marker) (AID 2282983; active = hit-call score of the fitted dose curve at least 0.9, where 1 is the maximum;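 note: reporter transcript level by RT-PCR then capillary electrophoresis fluorescence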); settings: HepG2 Attagene TRANS M06 internal marker reporter
Outline: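 Human liver HepG2 cells bearing transiently transfected chimeric NR-GAL4 reporter units were treated with chemicals for 24 h. Total RNA was reverse-transcribed, reporter sequences amplified and labelled, then quantified by capillary electrophoresis. Activity was fitted upward relative to DMSO.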

[4] = biological target: Transcriptional activator Myb (Homo sapiens) (UniProt P10242); test: ATG_Myb_CIS: Attagene CIS-FACTORIAL HepG2 Assay for human Myeloblastosis (Myb) Proto-Oncogene Transcription Factor (AID 2282986); settings: HepG2 Attagene CIS-FACTORIAL Myb reporter transcription; actives raise or lower the signal
Outline: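 In this HepG2 transient-transfection format, cis-regulated reporter mRNA is quantified 24 h post-dosing by RT-PCR with capillary electrophoresis, fitted bidirectionally to DMSO baseline.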

[5] = biological target: Nuclear respiratory factor 1 (Homo sapiens) (UniProt Q16656); test: ATG_NRF1_CIS: Attagene CIS-FACTORIAL HepG2 Assay for human Nuclear Respiratory Factor 1 (NRF1) Orphan Gene (AID 2282987); settings: HepG2 NRF1 cis-element reporter, Attagene multiplex; actives raise or lower the signal
Outline: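 Using DMSO as baseline, gain- or loss-of-signal was fitted for reporter mRNA levels in HepG2 cells transiently transfected with cis-regulated reporter units. Samples were taken 24 h after dosing and read by RT-PCR with capillary electrophoresis.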

[6] = ATG_NFI_CIS: Attagene CIS-FACTORIAL HepG2 Assay for human Nuclear Factor I (NFI) (AID 2282989); settings: HepG2 cis-regulatory reporter, NFI response element transcription; actives raise or lower the signal
Outline: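 Endogenous TF activity in HepG2 cells transiently transfected with cis-element-driven multiplexed reporter units, read 24 h after dosing. Reporter mRNA quantified by RT-PCR, 6-FAM labelling, HpaI digestion and capillary electrophoresis; bidirectional fit versus DMSO.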

[7] = ATG_M_32_TRANS: Attagene TRANS-FACTORIAL HepG2 Assay for M32 Transcription Factor (Internal Marker) (AID 2282984; active = hit-call score of the fitted dose curve at least 0.9, where 1 is the maximum;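 note: transcript level of a background control reporter unit measured by RT-PCR and capillary electrophoresis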); settings: HepG2 Attagene TRANS M32 internal marker reporter
Outline: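 Fluorescence-detected mRNA induction, HepG2 liver cells, 24 h after dosing. Multiple GAL4-UAS reporter units introduced by transient transfection; background-control endpoint analysed for gain of signal against DMSO.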

[8] = biological target: Nuclear receptor subfamily 4 group A member 2 (Homo sapiens) (UniProt P43354); test: ATG_NURR1_TRANS: Attagene TRANS-FACTORIAL HepG2 Assay for human Nuclear Receptor Related Protein 1 (NURR1) (AID 2282985; active = hit-call score of the fitted dose curve at least 0.9, where 1 is the maximum); settings: HepG2 Attagene TRANS reporter, mRNA readout
Outline: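 Chimeric NR-Gal4 proteins were expressed in human HepG2 cells bearing GAL4-UAS reporter units, and induced reporter mRNA was quantified 24 h post-dosing by RT-PCR and capillary electrophoresis.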

Measured: AC50

Hepatocyte nuclear factor 4-alpha (Homo sapiens), sequence (P41235 whole entry, looked up, the tested form may be a part): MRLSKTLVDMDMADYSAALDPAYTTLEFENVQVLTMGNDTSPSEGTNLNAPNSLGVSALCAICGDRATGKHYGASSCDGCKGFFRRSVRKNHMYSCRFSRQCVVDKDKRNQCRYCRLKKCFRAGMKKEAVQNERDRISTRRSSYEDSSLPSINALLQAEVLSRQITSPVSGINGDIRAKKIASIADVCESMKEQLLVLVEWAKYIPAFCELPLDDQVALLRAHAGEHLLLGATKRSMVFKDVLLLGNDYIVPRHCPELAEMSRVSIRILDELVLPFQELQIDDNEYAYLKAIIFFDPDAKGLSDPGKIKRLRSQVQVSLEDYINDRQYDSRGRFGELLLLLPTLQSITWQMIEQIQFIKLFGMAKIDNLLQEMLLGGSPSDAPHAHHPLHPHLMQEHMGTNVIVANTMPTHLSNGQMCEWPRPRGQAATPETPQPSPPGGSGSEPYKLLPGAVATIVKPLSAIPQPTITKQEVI
Transcriptional activator Myb (Homo sapiens), sequence (P10242 whole entry, looked up): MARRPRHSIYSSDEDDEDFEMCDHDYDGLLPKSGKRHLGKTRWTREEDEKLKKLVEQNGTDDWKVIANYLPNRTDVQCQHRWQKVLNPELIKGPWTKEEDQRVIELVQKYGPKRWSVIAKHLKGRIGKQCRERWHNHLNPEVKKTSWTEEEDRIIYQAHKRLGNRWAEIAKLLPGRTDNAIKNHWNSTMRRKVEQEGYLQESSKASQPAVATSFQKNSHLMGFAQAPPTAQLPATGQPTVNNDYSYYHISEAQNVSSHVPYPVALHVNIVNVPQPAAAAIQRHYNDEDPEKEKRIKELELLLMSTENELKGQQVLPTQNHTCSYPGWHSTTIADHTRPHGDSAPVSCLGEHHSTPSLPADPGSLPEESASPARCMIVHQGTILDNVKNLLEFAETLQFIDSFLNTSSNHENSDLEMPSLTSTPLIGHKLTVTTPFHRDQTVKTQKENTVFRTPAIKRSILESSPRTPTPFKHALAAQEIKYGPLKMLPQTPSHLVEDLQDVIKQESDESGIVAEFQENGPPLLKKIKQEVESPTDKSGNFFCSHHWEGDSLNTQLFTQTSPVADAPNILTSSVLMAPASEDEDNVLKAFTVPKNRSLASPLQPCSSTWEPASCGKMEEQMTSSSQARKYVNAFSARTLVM
Nuclear receptor subfamily 4 group A member 2 (Homo sapiens), sequence (P43354 whole entry, looked up, the tested form may be a part): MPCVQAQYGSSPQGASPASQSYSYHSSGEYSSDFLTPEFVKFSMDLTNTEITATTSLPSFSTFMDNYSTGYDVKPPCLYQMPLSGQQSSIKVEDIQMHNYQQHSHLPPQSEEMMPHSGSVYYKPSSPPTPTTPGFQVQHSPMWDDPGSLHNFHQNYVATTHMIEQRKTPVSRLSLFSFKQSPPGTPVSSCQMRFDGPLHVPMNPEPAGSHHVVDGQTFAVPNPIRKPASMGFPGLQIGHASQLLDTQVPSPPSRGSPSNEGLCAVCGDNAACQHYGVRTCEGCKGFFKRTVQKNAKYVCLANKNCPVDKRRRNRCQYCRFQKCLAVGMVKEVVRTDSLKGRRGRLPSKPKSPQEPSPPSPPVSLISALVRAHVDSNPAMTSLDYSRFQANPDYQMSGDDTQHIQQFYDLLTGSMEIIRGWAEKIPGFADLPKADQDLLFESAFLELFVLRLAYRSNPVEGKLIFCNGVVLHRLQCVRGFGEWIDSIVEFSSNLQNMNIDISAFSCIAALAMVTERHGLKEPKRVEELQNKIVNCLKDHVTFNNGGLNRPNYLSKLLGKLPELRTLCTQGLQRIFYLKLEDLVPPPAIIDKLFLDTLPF
Nuclear respiratory factor 1 (Homo sapiens), sequence (Q16656 whole entry, looked up): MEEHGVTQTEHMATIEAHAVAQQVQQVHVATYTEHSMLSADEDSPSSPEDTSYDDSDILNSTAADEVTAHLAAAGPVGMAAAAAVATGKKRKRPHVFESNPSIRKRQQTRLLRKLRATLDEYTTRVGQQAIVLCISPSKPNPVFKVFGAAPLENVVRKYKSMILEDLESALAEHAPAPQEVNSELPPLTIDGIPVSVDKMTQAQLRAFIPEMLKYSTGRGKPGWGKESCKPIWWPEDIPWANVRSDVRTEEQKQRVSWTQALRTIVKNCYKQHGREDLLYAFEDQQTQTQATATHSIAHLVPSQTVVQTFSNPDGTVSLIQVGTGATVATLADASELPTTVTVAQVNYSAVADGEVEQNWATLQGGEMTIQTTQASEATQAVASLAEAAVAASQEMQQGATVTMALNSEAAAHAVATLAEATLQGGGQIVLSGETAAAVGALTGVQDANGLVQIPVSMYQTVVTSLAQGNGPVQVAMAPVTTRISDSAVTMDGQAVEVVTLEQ
Oxysterols receptor LXR-beta (Homo sapiens), sequence (P55055 whole entry, looked up, the tested form may be a part): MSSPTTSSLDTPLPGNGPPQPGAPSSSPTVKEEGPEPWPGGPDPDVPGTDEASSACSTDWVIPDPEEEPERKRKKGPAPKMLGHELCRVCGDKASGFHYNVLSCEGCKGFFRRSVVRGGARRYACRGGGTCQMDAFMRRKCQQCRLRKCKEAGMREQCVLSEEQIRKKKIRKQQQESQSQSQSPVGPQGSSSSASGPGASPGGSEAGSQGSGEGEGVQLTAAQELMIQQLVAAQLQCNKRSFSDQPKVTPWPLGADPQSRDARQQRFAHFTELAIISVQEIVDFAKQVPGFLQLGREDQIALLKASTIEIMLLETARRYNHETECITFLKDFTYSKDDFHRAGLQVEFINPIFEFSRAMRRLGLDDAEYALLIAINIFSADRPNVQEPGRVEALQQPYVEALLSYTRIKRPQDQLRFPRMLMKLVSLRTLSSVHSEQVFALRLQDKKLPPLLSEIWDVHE

CCCCCCCCCCCCBr
not listed: [7] | [8]
inactive: all other assays above

N#Cc1ccc(Cl)cc1
not listed: [2]
inactive: all other assays above

C=C(C)C(=O)OCCCCOC(=O)C(=C)C
not listed: [3]
inactive: all other assays above

O=C(CBr)c1ccc(O)cc1
inactive: [1] | [4]

CCC(C)(C#N)N=NC(C)(C#N)CC (stereo unspecified)
not listed: [1]
inactive: all other assays above

CC(=O)CN(CC(C)=O)N=O
not listed: [1] | [8]
inactive: all other assays above

Oc1c(Cl)cc(Cl)cc1Cl
inactive: [1] | [3] | [7] | [4]

CC1(C)COP(Oc2ccccc2)OC1
not listed: [2]
inactive: all other assays above

Cc1cc(Cl)ccc1O
not listed: [3] | [8]
inactive: all other assays above

N#Cc1cccnc1
inactive: [1] | [8] | [4] | [5] | [6]

CCCCS(=O)(=O)Cl
not listed: [3]
inactive: all other assays above

N#CCC#N
not listed: [7]
inactive: all other assays above

C[C@@H]1O[C@@H](O[C@H]2C[C@@H](O)[C@]3(CO)[C@H]4[C@H](O)C[C@]5(C)[C@@H](C6=CC(=O)OC6)CC[C@]5(O)[C@@H]4CC[C@]3(O)C2)[C@H](O)[C@H](O)[C@H]1O
inactive: [1] | [2] | [3] | [8]
active: [4] 0.328 µM | [6] 0.645 µM

O=c1nc(O)n(Cl)c(=O)n1Cl
not listed: [1]
inactive: all other assays above

CN(C)[C@@H]1C(=O)C(C(N)=O)=C(O)[C@@]2(O)C(=O)C3=C(O)c4c(O)ccc(Cl)c4[C@@](C)(O)[C@H]3C[C@@H]12
not listed: [2] | [6]
inactive: all other assays above

CCNc1nc(NCC)nc(SC)n1
not listed: [1] | [8]
inactive: all other assays above

C#CCO
inactive: [1] | [3] | [7] | [4] | [5]

CCN(CCO)CCO
not listed: [2] | [7]
inactive: all other assays above

O=C(N[C@H]1CN2CCC1CC2)c1ccc2c(c1)OCCO2
not listed: [2] | [8]
inactive: all other assays above

CCOP(=S)(OCC)SCSc1cc(Cl)ccc1Cl
inactive: [1] | [7] | [8] | [4] | [6]

Cc1cc(C)cc(C)c1
inactive: [1] | [3] | [7] | [4] | [5]

CCOC(=O)c1ccccc1S(=O)(=O)NC(=O)Nc1nc(Cl)cc(OC)n1
not listed: [1]
inactive: all other assays above

CC(C)(C)c1ccccc1O
inactive: [1] | [7] | [4]
active: [8] 63.4 µM | [5] 100 µM | [6] 100 µM

c1ccc2c(c1)Oc1ccccc1O2
inactive: [3] | [4] | [5] | [6]

CC(C)CP(=S)(S)CC(C)C
inactive: [2] | [3] | [7] | [4] | [6]

CC(c1ccc(O)cc1)c1ccc(O)cc1
not listed: [1] | [3]
inactive: all other assays above

CC(C)(COCC1CO1)COCC1CO1 (stereo unspecified)
inactive: [2] | [7] | [4] | [5] | [6]

C=C(C)C(=O)OCC(CC)CCCC (stereo unspecified)
not listed: [1] | [7]
inactive: all other assays above

O=S(=O)(Oc1ccc(Cl)cc1)c1ccc(Cl)cc1
inactive: [3] | [8] | [4] | [5] | [6]

CCOP(=O)(OCC)OC(=CCl)c1ccc(Cl)cc1Cl
active: [8] 100 µM
inactive: [7] | [4] | [5] | [6]

OC(c1ccc(Cl)cc1)(c1ccc(Cl)cc1)c1cccnc1
not listed: [1] | [7]
inactive: all other assays above

C1CN2CCN1CC2
not listed: [1] | [3]
inactive: all other assays above

CN(N=O)c1ccc([N+](=O)[O-])cc1
not listed: [1] | [2]
inactive: all other assays above

BrCC(Br)c1ccccc1 (stereo unspecified)
inactive: [3] | [7] | [8] | [4]

Oc1cccc(-c2ccccc2)c1
inactive: [3] | [8] | [4] | [5]
active: [6] 139 µM

CCCSP(=S)(OCC)Oc1ccc(SC)cc1 (stereo unspecified)
inactive: [8] | [4] | [5] | [6]

O=NN1CCOCC1
inactive: [3] | [8] | [4] | [5] | [6]

Cc1cccc(OP(=O)(Oc2cccc(C)c2)Oc2cccc(C)c2)c1
inactive: [7] | [8] | [4] | [5] | [6]

CCC[N+](CCC)(CCC)CCC
inactive: [3] | [7] | [4] | [5] | [6]

CCCCOC(=O)COC(=O)c1ccccc1C(=O)OCCCC
not listed: [1] | [3]
inactive: all other assays above

Cc1c([N+](=O)[O-])c(C)c([N+](=O)[O-])c(C(C)(C)C)c1[N+](=O)[O-]
active: [8] 11.3 µM
inactive: [3] | [4] | [5] | [6]

C[As+](C)(C)CC(=O)[O-]
inactive: [4] | [5] | [6]

Clc1cccc(Cl)c1
inactive: [4] | [5] | [6]

Nc1ncn[nH]1
inactive: [3] | [4] | [5] | [6]

ClCc1ccccc1Cl
inactive: [7] | [8] | [4] | [5]

Cc1cccc(N=Nc2ccc(N(C)C)cc2)c1
inactive: [2] | [3] | [4] | [5] | [6]

O=C(O)COc1cc(Cl)c(Cl)cc1Cl
inactive: [3] | [7] | [4] | [5] | [6]

CC(c1ccccc1)(c1ccc(O)cc1)c1ccc(O)cc1
inactive: [3] | [7] | [4] | [6]
active: [8] 18.2 µM

CCCCCCCCCCCCc1cccc(S(=O)(=O)O)c1
inactive: [3] | [8] | [4] | [6]

O=[N+]([O-])c1cccc2ccccc12
inactive: [2] | [3] | [7] | [4] | [6]

CNC(=O)O/N=C/C(C)(C)S(C)(=O)=O
inactive: [7] | [8] | [4] | [5] | [6]

CCOc1ccc(N)cc1
inactive: [2] | [8] | [4] | [5] | [6]

CCCCCCCCCCCCOS(=O)(=O)O
inactive: [7] | [8] | [4] | [6]

CCC[CH2][Sn]([Cl])([Cl])[CH2]CCC
active: [5] 0.778 µM | [6] 0.458 µM
inactive: [2] | [3] | [4]

CC(C)(c1ccc(O)c(-c2ccccc2)c1)c1ccc(O)c(-c2ccccc2)c1
inactive: [3] | [7] | [8] | [4] | [6]

Clc1ccc(C(Cl)(Cl)Cl)cn1
not listed: [1] | [7]
inactive: all other assays above

O=S1(=O)OC(c2cc(Br)c(O)c(Br)c2)(c2cc(Br)c(O)c(Br)c2)c2ccccc21
not listed: [1] | [2]
inactive: all other assays above

CC(=O)C(F)(F)C(F)(F)F
inactive: [2] | [3] | [4] | [5] | [6]

CC(=Cc1ccccc1)[N+](=O)[O-]
active: [5] 17.2 µM
not listed: [1] | [7]
inactive: all other assays above

O=C1c2ccccc2C(=O)C1C(=O)C(c1ccccc1)c1ccc(Cl)cc1 (stereo unspecified)
inactive: [2] | [5] | [6]
active: [8] 4.69 µM | [4] 173 µM

CCCCN(CCCCO)N=O
inactive: [3] | [4] | [5] | [6]

C=CC(Cl)CCl (stereo unspecified)
inactive: [3] | [8] | [4] | [5] | [6]

Cc1cc(C(F)(C(F)(F)F)C(F)(F)F)ccc1NC(=O)c1cccc(I)c1C(=O)NC(C)(C)CS(C)(=O)=O
inactive: [4] | [5] | [6]
